We go through 40 compounds from PubChem BioAssay (NCI).

This is part of a sample that, as a whole, favours compounds with a hit. Of some 83,000 tested, about 20% had one in any assay.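 Method: cells in 96-well plates; compound added at one concentration; 48 h incubation; percent growth measured; values under 10 scored active.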 The source made the active and inactive calls.

The assay has as its system OVCAR-8 ovarian. Description: NCI-60 one-dose screen, 48 h (100 = growth as untreated, 0 = no growth, -100 = all killed). The conditions noted are these: 10 µM unless noted. As to the method: Growth inhibition of the OVCAR-8 human tumor cell line is measured as a screen for anti-cancer activity. Cells are grown in 96 well plates and exposed to the test compound for 48 hours. Compounds are tested at a single concentration, which is 10^-5 M for most compounds. The reported endpoint is percent growth (GI% or GIPRCNT), where numbers from 0 - 100% represent growth inhibition, and numbers from -100% - 0 represent cell death. For example, a value of 40 represents 60% growth inhibition. A value of 0 means no net growth occurred over the course of the experiment. A value of -40 indicates 40% of cells at the beginning of the experiment died by the end of the experiment. A value of -100 means all cells are dead at the end of the experiment.
NCI-60 Human Tumor Cell Lines Screen was performed using the standard one-dose NCI protocol, which is described in more detail at https://dtp.cancer.gov/discovery_development/nci-60/default.htm.
Compounds with GIPRCNT values below 10 were considered active. Activity score was based on GIPRCNT using the following formula: […]
Score is 0 for GIPRCNT values of 100 or above, 50 for GIPRCNT values of 0, and 100 for GIPRCNT values of -100.
On to `C=C(C)[C@@H]1CC[C@]2(CNCCO)CC[C@]3(C)[C@H](CC[C@@H]4[C@@]5(C)CCC(N)[C@@](C)(CO)[C@@H]5CC[C@]43C)[C@@H]12` (stereo not given in full), for which the growth is 10.7% (inactive). For `COc1ccc(-c2cc(-c3ccc(Nc4nc(Nc5ccccc5)nc(Nc5ccc(Cl)cc5)n4)cc3)nc(N)c2C#N)cc1`, the growth is 31.9% (inactive).

`COc1ccc(O)c(-c2cc(-c3ccccc3)c(C#N)c(=O)[nH]2)c1`: the growth was 96.3% (inactive). Next, `COc1ccc(/C=C2\COc3ccc(O)c(O)c3C2=O)c(OC)c1`: 41.5% (inactive); `COc1c(C)cnc(CSc2nc(-c3ccc(C)cc3)cn2-c2ccc(Cl)cc2)c1C`: 98.5% (inactive); `CCN(CC)CCCNC(=O)c1ccc(N)cc1O`: 103% (inactive).

In the case of `CC(C)(C)CC(C)(C)Nc1c(-c2ccc(-c3ccccc3)cc2)nc2cnccn12`, the growth is 70.2% (inactive). Next, `Cn1cc(Nc2nccc(-c3ccc(N4CCCC4)c(C#N)c3)n2)cn1`: 47.3% (inactive); `COc1cc2nc(Nc3ccc(F)cc3)nc(N)c2cc1OC`: 93.1% (inactive); `COc1ccc2c(c1)/C(=C\c1sc(=S)[nH]c1O)C(C(=O)O)=N2`: 99% (inactive). Next, `CC(C)N(CCOC(=O)Nc1ccccc1Cl)C(C)C`: 99.7% (inactive); `C[C@@H]1CC[C@@H]2[C@@H]1[C@H](OC(=O)/C=C/c1ccccc1)[C@]1(C3CCCCC3)C[C@@H](NC(=O)CO)[C@@]2(C)O1`: 98.6% (inactive); `CS(=O)(=O)c1ccc(-c2nc3cc(Cl)ccc3n2CC(=O)NO)cc1`: 88.3% (inactive).

Turning to `CCn1c(Sc2nnc(Nc3ccccc3)s2)nc2c1c(=O)n(C)c(=O)n2C`, the growth was 103% (inactive). Next, `c1ccc(-c2oc3ccccc3c2-c2ccccc2)cc1`: 102% (inactive); `C=C1C(=O)O[C@H]2[C@H]1CC/C(COC(=O)/C=C\C(=O)NCc1ccc(Cn3c(=O)sn(CCCI)c3=O)cc1)=C\CC[C@@]1(C)O[C@@H]21`: -1.28% (active); `N[C@H]1CCC[C@@H]1NCCCCN1C(=O)c2cccc3cccc(c23)C1=O`: 39.9% (inactive). Next, `CCCCS(=O)(=O)Oc1ccc(-c2nc(C)c(C(=O)OCC)s2)cc1C=O`: 45.4% (inactive); `CN1CCN(CCCOc2ccc3nc(Nc4cc(Cl)cc(Cl)c4)ccc3c2)CC1`: -47.3% (active). Next, `C[C@@H]1CC[C@@H]2[C@@H]1[C@H](OC(=O)c1ccc3ccccc3c1)[C@]1(C3CCCCC3)C[C@@H](OC(=O)CO)[C@@]2(C)O1`: 18.5% (inactive); `CN(C)c1ccc(C#Cc2c(F)cccc2Cl)cc1`: 93.2% (inactive); `Cc1nc(Nc2ccc(NC(=S)Nc3ccccc3)cc2)c2ccccc2n1`: 101% (inactive). In the case of `NC(N)=N/N=C(/c1ccccc1)c1ccc(N)cc1`, the growth was 108% (inactive). `COc1ccc(-n2nnc(C(=O)NCCc3c[nH]c4ccc(F)cc34)c2C)cc1`: the growth is 98.6% (inactive). Regarding `COc1cc(C(=O)/C=C/c2c(C(F)(F)F)nc3ccccn23)cc(OC)c1OC`, the growth was 3.68% (active). For the compound `O[C@H]1CO[C@H]2[C@@H]1OC[C@@H]2Oc1ccc(Nc2nc(Nc3ccc(F)c(Cl)c3)ncc2F)cc1Cl`, the growth is 111% (inactive). Next, `CC(C)(C)N1CC(OC(N)=O)C1`: 84.9% (inactive); `COC(=O)CCCNC(=O)C(=O)c1c(O)c(O)c(C(C)C)c2cc(C)c(-c3c(C)cc4c(C(C)C)c(O)c(O)c(C(=O)C(=O)NCCCC(=O)OC)c4c3O)c(O)c12`: -15.1% (active); `COc1ccc(C2=NC(=O)NC2c2ccc(OC)cc2)cc1` (stereo not given): 97.6% (inactive). Next, `Nc1ccc(-c2cc3c(Nc4ccc(OCc5cccc(F)c5)c(Cl)c4)ncnc3s2)cc1`: 63.1% (inactive). `CCOC(=O)c1cnn2c(-c3ccc(Cl)cc3)nc(NCc3ccccc3)nc12`: the growth was 30.5% (inactive). Next, `CCC(O)(C(c1ccccc1)c1ccccn1)C(c1ccccc1)c1ccccn1` (stereo not given): 106% (inactive); `COc1cc2c(cc1OC)-c1ccc3cc4c(cc3c1N(CCN(C)C)C2)OCO4`: -24.7% (active). Next, `COc1ccc(Nc2ncc(Br)c(NCCCNC(=O)C3CCC3)n2)cc1`: 28.6% (inactive). Next, `O=C(NCOC(O)C(Cl)(Cl)Cl)NCOC(O)C(Cl)(Cl)Cl` (stereo not given): 104% (inactive); `CCn1c(Sc2nnc(NC(=O)CCN3CCCC3)s2)nc2c1c(=O)n(C)c(=O)n2C`: 103% (inactive); `Nc1nc(I)c2ncn(C3OC(CO)C(O)C3O)c2n1` (stereo not given): 112% (inactive).

On to `OC(c1cccc(OCc2ccccc2)c1)c1nnc(-c2ccccc2)o1` (stereo not given), for which the growth was 95.9% (inactive).

For `COc1ccccc1NC(=O)Nc1ccc(-c2nc3ccccc3o2)cc1`, the growth is 102% (inactive). Next, `O=c1[nH]nc(-c2ccc(Cl)cc2)cc1Cc1ccccc1`: 83% (inactive).
